Rows were chosen to be rich in hits. Some 0.73% of all compounds tested hit in one or more screens of this group.
BioA inh – inhibitors of Mycobacterium tuberculosis BioA enzyme. inhibition, % at 9.99 µM. actives 0.096% (n = 360,000). purified M. tuberculosis BioA enzyme, plate reader; in the data active = inhibition above about 40%
TcdB inh – TcdB glycohydrolase inhibition; inhibition, % at 9.99 µM; TcdB glycohydrolase enzymatic assay, plate reader; P18177; actives 0.24% (n = 350,000); in the data active = inhibition above about 10%
BH1578 lux ind – inducers of Vibrio cholerae quorum light production without autoinducers. actives 0.16% (n = 350,000). activation, % at 18.7 µM. V. cholerae BH1578 lux reporter, luminescence, 6 h; in the data active = activation mostly above about 9.7%, no sharp cut-off
Y pestis TopoI – blocks Yersinia pestis topoisomerase I activity | Y. pestis Topo-I cleavage product accumulation, plate reader | activity, % at 10 µM | actives 0.064% (n = 360,000); in the data active = activity above about 50%, passing the limit was not always enough
VHR inh abs – blocks human VHR1 dual specificity phosphatase; P51452; recombinant VHR phosphatase, pNPP absorbance; inhibition, % at 13.3 µM; actives 0.52% (n = 290,000); AID 1654; in the data active = inhibition above about 50%
Target sequence (P51452 whole entry, looked up): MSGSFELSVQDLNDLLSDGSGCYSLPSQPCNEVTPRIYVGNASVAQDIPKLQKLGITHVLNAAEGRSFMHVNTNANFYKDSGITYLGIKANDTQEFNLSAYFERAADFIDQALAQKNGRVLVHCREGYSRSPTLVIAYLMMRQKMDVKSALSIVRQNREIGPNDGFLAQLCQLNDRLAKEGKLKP
* marks the source's active call; other numbers are inactive results; i = inactive; . = no result given; + = active, no number.

SMILES	BioA inh	TcdB inh	BH1578 lux ind	Y pestis TopoI	VHR inh abs
Cc1ccc(S(=O)(=O)NCCCC(=O)O)cc1	.	0.1	-0.1	-13.5	32.9
COCC(=O)Nc1ccc2c(c1)OC[C@@H](C)N(C(=O)Cc1cccnc1)C[C@@H](C)[C@H](OC)CN(C)C2=O	-0.8	-0.2	.	.	.
CC1CCC/C(=N\NC(=O)COc2ccccc2Cl)C1 (stereo not drawn)	10.7	0.9	i	-2.4	50.8*
CCCNC(=O)N(C)C[C@H]1Oc2ncc(C#CC3CC3)cc2C(=O)N([C@H](C)CO)C[C@@H]1C	-0.2	-0.9	.	.	.
COc1ccc(OC)c(C2NC(=O)NC(C)=C2C(=O)OC2CCCCC2)c1 (stereo not drawn)	-1.4	1.1	-0.1	2.5	0.1
COc1cccc(NC(=O)CNC(=O)N2CC(=O)Nc3ccccc32)c1	0.4	3.1	-2.9	1.7	56.8*
O=C1NN=C2CCCCCCC12 (stereo not drawn)	-1.3	11.0*	-4.8	0.6	.
CC(=O)Nc1cccc(Oc2nc(-c3ccccn3)nc3ccccc23)c1	-0.3	1.3	i	13.9	5.0
Cn1c(SCc2nnc(-c3ccccc3)o2)nc2ccccc21	.	13.0*	-0.3	6.8	10.2
CCCCN(c1nc2ccccc2nc1Cl)S(=O)(=O)c1ccc(C)cc1	.	1.0	-0.6	54.8*	.
O=C(COC(=O)c1ccc(F)cc1F)c1ccc[nH]1	-0.3	10.3*	i	5.6	.
CCC(=O)Nc1ccc2c(c1)OC[C@@H](C)N(C(=O)c1cccnc1)C[C@H](C)[C@H](OC)CN(C)C2=O	4.2	0.2	.	.	.
C/C=C/c1ccc([C@H]2[C@@H](CO)N(C(=O)CC)[C@@H]2CNC(=O)c2ccncc2)cc1	-3.0	.	.	.	.
C[C@@H]1CN([C@H](C)CO)S(=O)(=O)c2ccc(-c3ccccc3)cc2O[C@H]1CN(C)Cc1cccc(F)c1	-3.0	-3.1	.	.	.
O=C(CN1CCOCC1)Nc1ncc(Cc2ccccc2Cl)s1	-1.6	.	i	3.7	9.7
O=C(OCC(=O)N1CCCc2ccccc21)c1ccc(C(F)(F)F)cc1	-0.8	10.6*	-0.4	5.1	.
C/C(=N\NC(=O)CSc1nnc(C)s1)c1ccc(O)cc1	.	-13.7	i	-2.3	-0.9
CCOC(=O)CNC(=O)c1cc(-c2ccccn2)nc2c(C)c(Cl)ccc12	.	-0.7	i	18.5	52.9*
CCC(=O)N1CC2(C1)[C@H](c1ccc(-c3ccc(F)cc3)cc1)[C@H](CO)N2S(C)(=O)=O	.	-0.2	.	.	.
Cc1nc2ccccn2c1-c1ccnn1S(=O)(=O)c1ccc(F)cc1	-0.8	15.4*	0.6	18.7	16.6
CC(C)(C)c1cc(NCCCn2ccnc2)n2ncc(-c3ccc(Cl)cc3)c2n1	.	.	-0.9	-8.0	52.7*
CN(C(=O)CSC1=NCCS1)c1ccccc1	1.5	.	0.6	5.2	51.6*
COc1ccc([N+](=O)[O-])cc1NC(=O)CCN1CCN(CCO)CC1	45.4*	-0.7	-0.3	3.2	-6.9
COC(=O)C1=C(c2ccc(F)cc2OCc2ccccc2)C[C@@H]2CC[C@H]1N2C(=O)NCCOc1ccccc1	-0.5	10.3*	-0.4	7.4	.
O=C(Nc1ccccn1)c1ccc(C(=O)Nc2ccccn2)cc1	1.3	.	-0.3	-4.2	7.9
SMILES	BioA inh	TcdB inh	BH1578 lux ind	Y pestis TopoI	VHR inh abs
COc1ccc(NS(=O)(=O)c2cc(N=Nc3c(O)[nH]c(=O)[nH]c3=O)ccc2Cl)cc1	0.6	10.7*	i	2.3	.
O=C(O)C1CCC(CN(Cc2cccc(Br)c2)C(=S)Nc2ccccc2F)CC1 (stereo not drawn)	1.8	11.5*	-0.1	8.6	20.6
CCCCn1c(N)c(-c2nc3ccccc3o2)c2c([N+](=O)[O-])nn(C)c(=O)c21	0.8	2.8	-0.6	-9.6	55.4*
O=C(c1cccc(F)c1)N1CC(=O)N2[C@H](C1)[C@H](c1ccc(-c3ccccc3F)cc1)[C@@H]2CO	.	-2.1	.	.	.
CC(C)C#Cc1ccc2c(c1)O[C@H](CN(C)CC1CCOCC1)[C@H](C)CN([C@@H](C)CO)S2(=O)=O	-0.9	0.5	.	.	.
CCc1ccc(CCC(=O)Nc2ncc(Cc3ccccc3Cl)s2)o1	-1.6	0.7	i	9.6	59.9*
CCC(=O)N(C)C[C@@H]1Oc2cc(-c3cccc(OC)c3)ccc2S(=O)(=O)N([C@H](C)CO)C[C@H]1C	2.0	1.6	.	.	.
Cc1nn(C(C)C(=O)NC2C(=O)N3C(C(=O)O)=C(CSc4nnnn4C)CSC23)cc1Cl (stereo not drawn)	0.4	1.8	25.2*	2.5	7.2
C[C@@H]1CN([C@H](C)CO)C(=O)c2cc(-c3cncnc3)cnc2O[C@@H]1CN(C)C(=O)c1cccc(F)c1	-1.4	0.4	.	.	.
COc1ccc(-c2ccc3c(c2)O[C@@H](CN(C)C(C)=O)[C@@H](C)CN([C@H](C)CO)S3(=O)=O)cc1	1.1	2.2	.	.	.
COC1=C(N)C(=O)c2nc(-c3nc(C(=O)O)c(C)c(-c4ccc(OC)c(OC)c4O)c3N)ccc2C1=O	0.2	.	179.2*	.	0.9
O=C(O)CCCC(=O)Nc1ccc(OCc2nc3ccccc3s2)cc1	-1.3	0.2	-2.1	6.0	57.4*
COc1ccc(N(CC(=O)NCCSc2ccccc2)S(C)(=O)=O)cc1	2.5	-2.1	0.7	2.5	23.4
CCOC(=O)c1ccc2nc(C)c(C)nc2c1	.	0.8	i	-2.2	27.1
ONC(=Nc1ccccc1)C(=Nc1ccccc1)NO	-2.5	.	2.4	2.5	57.4*
Cc1sc2ncnc(N3CCN(c4ncccn4)CC3)c2c1C	1.4	.	i	17.2	57.9*
O=C(C[C@@H]1C=C[C@@H](NC(=O)c2cccc(F)c2)[C@H](CO)O1)Nc1nccs1	1.7	0.1	.	.	.
C[C@H](NC(=O)[C@@H]1[C@@H](CO)[C@@H]2Cn3c(cccc3=O)[C@@H]2N1Cc1ccncc1)c1ccccc1	-0.1	-0.7	.	.	.
CN(C)CC#Cc1ccc([C@@H]2[C@@H](CO)N3CCCCN(C(=O)NC4CCCC4)C[C@@H]23)cc1	5.4	-1.1	.	.	.
COc1cccc(NC(=O)N2C[C@H](O)COC[C@H]3O[C@@H](CC(=O)NC4CCCC4)CC[C@@H]32)c1	-0.5	-2.3	.	.	.
CCCCOc1ccc(NC(=O)Nc2nnc(C)s2)cc1	-0.4	-0.8	-0.7	4.6	57.3*
COc1ccc(CNC(=O)CC(C)S(=O)(=O)c2ccc3c(c2)NC(=O)CO3)cc1 (stereo not drawn)	0.5	-0.1	-6.2	0.7	3.9
CO[C@@H]1CN(C)C(=O)c2cc(NC(=O)C3CC3)ccc2OC[C@H](C)N(CC2CCOCC2)C[C@H]1C	-4.1	-3.1	.	.	.
CCNC(=O)c1cc2c(c(-c3cccc(-c4ccncc4)c3)n1)[C@H](CCO)N(S(=O)(=O)CC)C2	.	1.4	.	.	.
O=C(c1ccc2c(c1)OCO2)N1CC[C@@H]2[C@@H](CO)Nc3ccc(-c4ccccc4)cc3[C@@H]21	.	-2.3	.	.	.
Cc1cc(C)cc(N2C(=O)NC(=O)/C(=C\c3cccn3-c3ccc(Cl)cc3)C2=O)c1	-1.7	.	-2.6	-0.8	-8.4

High-throughput results from PubChem.
